Experimental data from PubChem BioAssay.
Active and inactive are the calls of the source. Unless noted, the rule behind the calls is not given here.

What was measured:
[1] = test system: Wnt5a (protein binding on small-molecule microarray); assay: Wnt5a binders on small-molecule microarray, primary screen, biophysical, 635/667 nm fluorescence (AID 1142); conditions: 635 nm fluorescence, higher = more signal;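 note: fluorescence read at 667 nm with signal to noise per printed feature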
[2] = cell viability in Huh7 cells, primary screen, cytotoxicity control for HCV replication inhibitor project, CellTiter-Glo luminescence, basal, 48 h (AID 1143); conditions: Huh7 HCV replicon, higher = more signal, called active from +8 up or from −8 down;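 note: Huh7 hepatoma cells carrying a hepatitis C replication reporter with no stimulus; test concentration not given here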
[3] = P. aeruginosa biofilm formation inhibitors, primary screen, PAO1 strain, BacTiter-Glo luminescence, LB-PBS (AID 1144); conditions: 12 h, higher = more signal
[4] = CREB reporter modulators without forskolin, primary screen, cell-based, PC12, CRE-LacZ reporter, unstimulated (AID 1145); conditions: no forskolin, luminescence, 4.5 h, higher = more signal, called active from +8 up or from −8 down
[5] = CREB reporter modulators under forskolin, primary screen, cell-based, PC12, CRE-LacZ reporter, forskolin-stimulated (AID 1146); conditions: luminescence, 4.5 h, higher = more signal, called active from +8 up or from −8 down;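 note: PC12 cells with 6xCRE LacZ reporter stimulated by forskolin 10 µM; beta-galactosidase reporter signal reflecting CREB driven transcription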
[6] = target: Streptavidin (Streptomyces avidinii) (UniProt P22629); assay: streptavidin binders on small-molecule microarray, primary screen, artefact control for SMM compound annotation, biophysical, 635/667 nm fluorescence (AID 1147); conditions: streptavidin binding, higher = more signal;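 note: signal reflects streptavidin binding to arrayed compounds as a control protein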
[7] = small-molecule binders of probe aInhba, primary screen, biochemical, small-molecule microarray, 635/667 nm fluorescence (AID 1148); conditions: higher = more signal;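 note: score merges 667nm spot fluorescence with signal-to-noise for antibody binding to printed compounds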
Torsin-1A (Homo sapiens) [8] = target: Torsin-1A (Homo sapiens) (UniProt O14656); assay: torsin A binders from cell lysate, primary screen, small-molecule microarray, wild-type, 635/667 nm (AID 1149); conditions: COS7 hTOR1A-WT lysate, 635 nm fluorescence, higher = more signal
Torsin-1A (Homo sapiens) [9] = target: Torsin-1A (Homo sapiens) (UniProt O14656); assay: small-molecule binders of mutant TOR1A in lysate, primary screen, cell lysate, small-molecule microarray, COS7 lysate, 635/667 nm fluorescence (AID 1150); conditions: COS7 hTOR1A mutant lysate, 635 nm fluorescence, higher = more signal;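 note: score pools 667 nm emission and signal to noise measuring lysate protein binding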
[10] = test system: Sonic hedgehog protein (Shh); assay: small-molecule binders of Shh protein, primary screen, biochemical, small-molecule microarray, 635/667 nm fluorescence (AID 1151); conditions: small-molecule microarray binding, 635 nm fluorescence; higher = more signal;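 note: Shh protein binding to compounds spotted on small-molecule microarray slides; score combines spot fluorescence intensity with signal-to-noise across triplicate slides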
[11] = E. coli DRC41 culture turbidity changes, primary screen, E. coli filamentation inducer project, strain DRC41, OD650, 48 h (AID 1152);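 note: E. coli MC1000 strain DRC41 lacking acrAB efflux pump and sulA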; conditions: E. coli DRC41 (acrAB sulA), higher = more signal, called active from +8 up or from −8 down
[12] = small-molecule binders of probe aLefty1, primary screen, biochemical, small-molecule microarray, 635/667 nm fluorescence (AID 1153); conditions: higher = more signal;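 note: score merges spot fluorescence with signal-to-noise ratio from the scanned slide images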
[13] = PSAC antagonists in infected red cells, primary screen, cell-based, P. falciparum Indochina, OD700, 1 h (AID 1154); conditions: P. falciparum Indochina infected RBC osmotic lysis, higher = more signal, called active from +8 up or from −8 down
[14] = PSAC antagonists in infected red cells, primary screen, cell-based, P. falciparum Indochina, OD700, 2 h (AID 1155);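 note: lysis reports solute entry through the parasite surface anion channel PSAC; channel blockers reduce lysis of infected cells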; conditions: P. falciparum Indochina infected erythrocytes, osmotic lysis OD700; higher = more signal, called active from +8 up or from −8 down
[15] = osmotic lysis modulators in infected erythrocytes, primary screen, PSAC antagonist project, cell-based, P. falciparum Indochina, OD700, 3 h (AID 1156); conditions: higher = more signal, called active from +8 up or from −8 down
[16] = PSAC antagonists in infected red cells, primary screen, cell-based, P. falciparum Indochina, OD700, 18 h (AID 1157); conditions: P. falciparum Indochina infected erythrocytes, osmotic lysis OD700, 18 h; higher = more signal, called active from +8 up or from −8 down
[17] = modulators of S6 phosphorylation in cells, primary screen, cell-based, A549, cytoblot, luminescence, serum-stimulated (AID 1158); conditions: A549 phospho-S6 cytoblot, 5 h, higher = more signal;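 note: serum-stimulated A549 lung adenocarcinoma cells; signal is phosphorylated S6 detected by cytoblot immunostaining with HRP secondary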
[18] = target: NADPH oxidase 2 (Homo sapiens) (UniProt P04839); assay: NOX2-dependent H2O2 signal modulators, primary screen, NOX inhibitor project, cell-based, HEK293-NOX2, PMA-stimulated, Amplex Red fluorescence (AID 1159); conditions: 45 min, higher = more signal, called active from +8 up or from −8 down; note: test concentration not given here
[19] = target: NADPH oxidase 4 (Homo sapiens) (UniProt Q9NPH5); assay: NOX4-dependent H2O2 signal modulators, primary screen, NOX inhibitor project, cell-based, HEK293-NOX4, tetracycline-induced, Amplex Red fluorescence (AID 1160); conditions: 45 min, higher = more signal, called active from +8 up or from −8 down
[20] = target: NADPH oxidase 5 (Homo sapiens) (UniProt Q96PH1); assay: NOX5-dependent H2O2 signal modulators, primary screen, NOX inhibitor project, cell-based, HEK293-NOX5, Amplex Red fluorescence (AID 1161); conditions: HEK293-NOX5, ionomycin, 45 min, higher = more signal
Chain of NADPH oxidase 5 (Homo sapiens) (Q96PH1 whole entry, looked up): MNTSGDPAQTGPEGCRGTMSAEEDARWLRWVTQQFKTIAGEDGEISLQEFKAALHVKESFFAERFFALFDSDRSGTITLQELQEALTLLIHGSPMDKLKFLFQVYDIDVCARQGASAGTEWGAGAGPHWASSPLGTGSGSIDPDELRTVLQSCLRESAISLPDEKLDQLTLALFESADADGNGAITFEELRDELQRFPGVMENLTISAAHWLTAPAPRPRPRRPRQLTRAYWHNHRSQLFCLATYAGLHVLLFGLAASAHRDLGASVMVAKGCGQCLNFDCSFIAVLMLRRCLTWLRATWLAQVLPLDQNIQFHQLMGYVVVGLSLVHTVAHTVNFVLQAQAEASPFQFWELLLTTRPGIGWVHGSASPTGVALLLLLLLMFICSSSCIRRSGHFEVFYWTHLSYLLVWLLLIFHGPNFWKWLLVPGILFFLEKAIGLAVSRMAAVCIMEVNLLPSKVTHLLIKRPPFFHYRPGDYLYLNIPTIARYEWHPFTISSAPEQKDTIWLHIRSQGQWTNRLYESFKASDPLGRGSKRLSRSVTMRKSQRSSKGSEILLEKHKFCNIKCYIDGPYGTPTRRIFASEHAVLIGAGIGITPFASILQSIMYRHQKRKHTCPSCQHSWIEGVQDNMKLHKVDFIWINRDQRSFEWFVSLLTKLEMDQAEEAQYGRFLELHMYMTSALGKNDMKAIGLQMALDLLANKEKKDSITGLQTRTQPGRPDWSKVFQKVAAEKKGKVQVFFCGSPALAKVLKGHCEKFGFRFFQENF

Chain of NADPH oxidase 2 (Homo sapiens) (P04839 whole entry, looked up): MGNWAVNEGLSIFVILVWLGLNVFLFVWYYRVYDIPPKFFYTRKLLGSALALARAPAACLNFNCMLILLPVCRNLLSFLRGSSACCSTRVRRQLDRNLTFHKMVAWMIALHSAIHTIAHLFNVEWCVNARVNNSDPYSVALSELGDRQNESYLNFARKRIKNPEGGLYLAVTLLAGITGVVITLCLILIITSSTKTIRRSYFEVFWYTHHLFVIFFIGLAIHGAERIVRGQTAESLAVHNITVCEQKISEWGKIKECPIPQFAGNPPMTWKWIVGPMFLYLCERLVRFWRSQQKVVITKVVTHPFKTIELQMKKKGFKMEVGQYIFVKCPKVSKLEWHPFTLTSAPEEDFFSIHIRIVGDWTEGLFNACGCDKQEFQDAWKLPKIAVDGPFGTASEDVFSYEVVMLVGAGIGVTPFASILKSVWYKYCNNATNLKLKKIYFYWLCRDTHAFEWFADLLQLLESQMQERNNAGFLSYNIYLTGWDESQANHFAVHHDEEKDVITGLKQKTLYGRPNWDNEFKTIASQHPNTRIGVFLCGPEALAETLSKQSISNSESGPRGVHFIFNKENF
Chain of Torsin-1A (Homo sapiens) (O14656 whole entry, looked up): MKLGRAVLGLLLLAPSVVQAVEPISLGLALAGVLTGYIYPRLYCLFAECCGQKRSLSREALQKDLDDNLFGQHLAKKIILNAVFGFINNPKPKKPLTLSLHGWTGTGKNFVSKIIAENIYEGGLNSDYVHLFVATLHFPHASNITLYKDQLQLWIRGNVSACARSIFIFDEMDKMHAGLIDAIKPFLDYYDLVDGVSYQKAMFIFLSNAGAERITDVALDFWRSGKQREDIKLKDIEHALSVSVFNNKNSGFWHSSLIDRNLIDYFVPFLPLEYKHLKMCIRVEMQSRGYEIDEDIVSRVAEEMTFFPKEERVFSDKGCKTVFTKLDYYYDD
Chain of Streptavidin (Streptomyces avidinii) (P22629 whole entry, looked up): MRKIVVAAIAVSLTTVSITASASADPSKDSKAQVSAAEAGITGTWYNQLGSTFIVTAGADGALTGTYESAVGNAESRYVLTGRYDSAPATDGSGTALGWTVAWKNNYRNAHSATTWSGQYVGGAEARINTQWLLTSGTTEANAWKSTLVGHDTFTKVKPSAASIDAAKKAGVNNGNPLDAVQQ
Chain of NADPH oxidase 4 (Homo sapiens) (Q9NPH5 whole entry, looked up): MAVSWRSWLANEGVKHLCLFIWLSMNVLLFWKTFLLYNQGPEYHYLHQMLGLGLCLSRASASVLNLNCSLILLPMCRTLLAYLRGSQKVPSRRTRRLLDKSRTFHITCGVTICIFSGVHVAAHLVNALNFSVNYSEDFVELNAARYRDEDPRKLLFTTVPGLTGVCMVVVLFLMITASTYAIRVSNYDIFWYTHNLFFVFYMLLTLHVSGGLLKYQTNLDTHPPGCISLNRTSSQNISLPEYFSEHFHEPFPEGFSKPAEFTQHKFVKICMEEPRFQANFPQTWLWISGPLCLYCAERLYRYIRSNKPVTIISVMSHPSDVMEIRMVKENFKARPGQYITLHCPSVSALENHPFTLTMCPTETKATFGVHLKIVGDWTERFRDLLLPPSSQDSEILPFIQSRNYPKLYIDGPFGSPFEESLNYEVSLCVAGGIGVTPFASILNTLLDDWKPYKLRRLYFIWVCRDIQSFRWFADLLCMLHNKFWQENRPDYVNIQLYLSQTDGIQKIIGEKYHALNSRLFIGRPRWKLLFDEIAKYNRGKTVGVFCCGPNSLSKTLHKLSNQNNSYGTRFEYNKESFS

Compound | composite z-score [1] | z-score [2] | z-score [3] | z-score [4] | z-score [5] | composite z-score [6] | composite z-score [7] | composite z-score (Torsin-1A (Homo sapiens) [8]) | composite z-score (Torsin-1A (Homo sapiens) [9]) | composite z-score [10] | z-score [11] | composite z-score [12] | z-score [13] | z-score [14] | z-score [15] | z-score [16] | z-score [17] | z-score [18] | z-score [19] | z-score [20]
NC(=O)N1C(=O)C2C(C1=O)C1C=C(CCCO)C2C(c2ccc(CN3CCCC3)cc2)N1Cc1sc2ccccc2c1Cl (stereo not given) | -0.24 | -3.46 (inactive) | 0.386 (inactive) | -0.0602 (inactive) | -1.08 (inactive) | 0.558 | -0.268 | -0.174 | 0.823 | 0.287 | -0.711 (inactive) | -0.251 | 3.48 (inactive) | 0.894 (inactive) | 0.363 (inactive) | 0.504 (inactive) | 0.457 | -0.101 (inactive) | 0.353 (inactive) | 0.198
CCN(CC)c1ccc(N2CC=CC34O[C@@H]5C=CCCOC(=O)C5[C@H]3C(=O)N(C(C)CO)[C@@H]4C2=O)cc1 (stereo not given in full) | -0.188 | 0.0396 (inactive) | 1.25 (inactive) | 1.01 (inactive) | -0.0386 (inactive) | -0.638 | 0.166 | 0.0632 | -0.194 | 1.53 | -0.627 (inactive) | 0.138 | 3.66 (inactive) | 0.493 (inactive) | 0.988 (inactive) | 0.353 (inactive) | -0.465 | -0.748 (inactive) | 0.447 (inactive) | 0.772
COc1cc(CO)cc(I)c1O[C@H]1C=C(C(=O)NCCO)C[C@@H](NC2CCCCCC2)[C@@H]1O | 0.29 | -1.65 (inactive) | 0.0741 (inactive) | 5.46 (inactive) | 0.0453 (inactive) | -0.0211 | -0.0115 | 0.0076 | 0.243 | 1.3 | 0.818 (inactive) | 0.0313 | 10.1 (active) | 1.55 (inactive) | 3.68 (inactive) | 1.09 (inactive) | 0.565 | 0.287 (inactive) | -0.789 (inactive) | -0.579
C=CC[C@]1(C(=O)NCC(O)CO)COC(c2ccc(OCCCO)cc2)=N1 (stereo not given in full) | 0.359 | 0.154 (inactive) | -0.055 (inactive) | 0.792 (inactive) | -0.282 (inactive) | -0.486 | 0.109 | 0.185 | 1.03 | -0.495 | -0.353 (inactive) | 0.174 | 3.8 (inactive) | 0.203 (inactive) | 0.99 (inactive) | 0.545 (inactive) | 0.18 | -0.261 (inactive) | 0.914 (inactive) | 0.462
